Common to all, as to format: functional
In assay [1] the target is Solute carrier family 2, facilitated glucose transporter member 1 (Homo sapiens) (UniProt P11166). Kind of assay: ST_JUDE_LEISH: Cytotoxicity at 2uM final concentration against transgenic Leishmania Mexicana promastigotes LmGLUT1 that are glucose transport deficient and complemented with the human glucose transporter GLUT1. Activity is measured by DNA content using SYBR green in vitro.

Assay [2] deals with Hexose transporter 1 (Plasmodium falciparum) (UniProt O97467). Kind of assay: ST_JUDE_LEISH: Cytotoxicity at 2uM final concentration against transgenic Leishmania Mexicana promastigotes LmPfHT that are glucose transport deficient and complemented with the Plasmodium falciparum hexose transporter. Activity is measured by DNA content using SYBR green in vitro.
Assay [3] concerns the target Glucose transporter (Leishmania mexicana) (UniProt O61059). Kind of assay: ST_JUDE_LEISH: Cytotoxicity at 2uM final concentration against transgenic Leishmania Mexicana promastigotes LmGT2 that are glucose transport deficient and complemented with the L. Mexicana glucose transporter 2. Activity is measured by DNA content using SYBR green in vitro.

Our source for the inhibition values is ChEMBL document CHEMBL3433997, “St. Jude Leishmania screening dataset” (2016).

The structures appear in SMILES notation. “And” between values parts separate entries of the source, which are not always exact repeats. Equal entries are not always repeated.

Solute carrier family 2, facilitated glucose transporter member 1 (Homo sapiens), sequence (P11166 whole entry): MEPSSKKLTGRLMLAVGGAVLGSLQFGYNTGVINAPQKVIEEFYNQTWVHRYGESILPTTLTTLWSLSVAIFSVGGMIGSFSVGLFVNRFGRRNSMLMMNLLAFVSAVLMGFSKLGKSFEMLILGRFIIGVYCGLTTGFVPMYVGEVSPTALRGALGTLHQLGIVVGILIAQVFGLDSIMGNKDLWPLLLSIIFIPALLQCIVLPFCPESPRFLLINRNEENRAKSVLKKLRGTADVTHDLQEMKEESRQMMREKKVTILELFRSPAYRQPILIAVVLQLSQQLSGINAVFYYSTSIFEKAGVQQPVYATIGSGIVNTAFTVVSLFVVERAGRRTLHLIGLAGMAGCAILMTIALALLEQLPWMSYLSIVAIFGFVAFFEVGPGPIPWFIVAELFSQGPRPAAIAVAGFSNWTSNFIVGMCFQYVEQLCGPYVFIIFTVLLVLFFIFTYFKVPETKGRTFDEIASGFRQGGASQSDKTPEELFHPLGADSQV

In general, inhibition refers to the drop in the measured response relative to a control, in per cent. As for `CC(C)C(C(=O)Nc1ccc(S(=O)(=O)N(C)C)cc1)c1ccc(Cl)cc1` (stereo not given), the values for the inhibition in assay [1], in assay [2] and in assay [3] were -2.78%, -3.31% and 0.19%, respectively.

For `CC(Cc1ccc(OCc2ccccc2)cc1)Nc1nc(O)c2ccccc2n1` (stereo not given), the results for the inhibition in assay [1], in assay [2] and in assay [3] were 2.96%, 1.33% and 3.22%, respectively.

For `COc1cc(C(F)(F)F)nc2c(CNCCCNc3cc(=O)c4ccccc4[nH]3)scc12`, the inhibition came out at 0.84% in assay [1], 0.13% in assay [2] and 0.55% in assay [3].

Take `Oc1ccc(CCNCc2ccc(OCc3ccccc3)c(OCc3ccccc3)c2)cc1`: the inhibition in assay [1] came out at 75%; in assay [2], 76.6%; in assay [3], 68.5%.

With `CC(=O)Oc1cc(C)ccc1C1CCN(CCCCNC(=O)c2ccc(-c3ccc(C(F)(F)F)cc3)cc2)CC1`, the inhibition came out at 1.9% in assay [1], 2.04% in assay [2] and 1.11% in assay [3].

For `Cn1c(/C=C/C(=O)NC2CCC(CCN3CCc4ccc(C#N)cc4CC3)CC2)cc2ccccc21` (stereo not given), the inhibition came to 2.51% in assay [1], 4.9% in assay [2] and 3.48% in assay [3].

For `Cc1ncccc1-c1cccc2c(NC(=O)Nc3ccc4nccc(N5CCN(C)CC5)c4c3)cccc12`, the inhibition is 4.96% in assay [1], 3.58% in assay [2] and 1.71% in assay [3].

With `CCC[C@@H]([C@@H](CC(C)C)C(=O)N[C@@H](CCCCNC(=O)c1ccccn1)C(=O)Nc1nccs1)N(O)C=O`, the inhibition was determined as 4.93% in assay [1], 6.98% in assay [2] and 1.73% in assay [3].

As for `Cc1ccc2cc(NC(=O)CCCCCCCON3C(N)=NC(N)=NC34CCCCC4)ccc2n1`, the inhibition is -1.59% in assay [1], 0.8% in assay [2] and 0.83% in assay [3].

`O=C(Cn1c(CCc2cccc(F)c2F)cc(=O)c2cccnc21)N(CCN1CCCC1)Cc1ccc(-c2ccc(C(F)(F)F)cc2)cc1`: the results for the inhibition in assay [1], in assay [2] and in assay [3] were 2.13%, 2.76% and 1.23%, respectively.

Take `FC(F)(F)c1cccc(CNCC2CCN(Cc3ccc4c(c3)OCO4)CC2)c1`: the values for the inhibition in assay [1], in assay [2] and in assay [3] were 9.53%, 12.1% and 12.3%, respectively.

On to `CC1CC(NCCCNc2cc(=O)c3ccccc3[nH]2)c2c(Cl)c(Cl)cc(Cl)c21` (stereo not given), for which the results for the inhibition in assay [1], in assay [2] and in assay [3] were 5.21%, 3.08% and 1.22%, respectively.

`COc1cccc2c(N/N=C/c3ccccc3[N+](=O)[O-])cc(C)nc12`: the inhibition in assay [1] is 0.15%; in assay [2] it was 0.03%; in assay [3], 0.39%.

`CC(C)CNCc1ccc(-c2cccc(CN(C(=O)NCCc3ccccc3)C3CCN(Cc4ccccc4)CC3)c2)cc1`: the inhibition was 9.24% in assay [1], 11% in assay [2] and 8.02% in assay [3].

In the case of `Cc1nc(Nc2ccncc2)cc(-c2ccncc2)n1`, the inhibition came out at 0.59% in assay [1], 4.18% in assay [2] and 2.92% in assay [3].

As to `CN(CCN1CCCC1)c1nc2cc(-n3cnc4cc(-c5ccc(Cl)cc5)sc4c3=O)ccc2[nH]1`, the inhibition in assay [1] came out at 0.93%; in assay [2] it was 0.75%; in assay [3] it was 1.45%.

On to `N#Cc1ccc(CN2CCC(Oc3ccc(NC(=O)c4ccccc4)cc3Cl)CC2)cc1`, for which the inhibition was 0.83% in assay [1], -1.16% in assay [2] and 1.28% in assay [3].

Regarding `COc1cc(C)nc2ccc(NC(=O)c3cc([N+](=O)[O-])cc([N+](=O)[O-])c3)cc12`, the inhibition stood at 2.43% in assay [1], 0.24% in assay [2] and 3.33% in assay [3].

For `Cc1cccc2nc(-c3cccc(-c4ccc(NC(=O)C(C)C(=O)NC(C)C)cc4)c3)[nH]c12` (stereo not given), the inhibition stood at 0.75% in assay [1], 2.05% in assay [2] and 2.38% in assay [3].

As for `Cc1noc(C)c1-c1ccc2c(Nc3ccccc3C(C)(C)C)c(C(=O)NCc3ccc(OC(C)C)cc3)cnc2c1`, the figures for the inhibition in assay [1], in assay [2] and in assay [3] were 3.36%, 4.36% and 5.28%, respectively.

For `C=CCc1ccc(C2CCN(CCCCNC(=O)c3ccc(NC(=O)c4ccc(Cl)cc4)cc3)CC2)cc1`, the inhibition in assay [1] is 0.91%; in assay [2], 0.58%; in assay [3] it was 0.46%.

For the compound `CC(CN1CCN(C)CC1)C(=O)Nc1ccc(-c2ccc(-c3nc4ccccc4[nH]3)s2)cc1` (stereo not given), the inhibition in assay [1] turned out to be 5.66%; in assay [2], 5.15%; in assay [3] it was 3.56%.

As for `OCC1CCN(Cc2ccc(-c3ccc(-c4nc5cc(C(F)(F)F)ccc5[nH]4)s3)cc2)CC1`, the inhibition in assay [1] was 1.82%; in assay [2], 0.23%; in assay [3], 1.7%.

Turning to `N#Cc1ccc2c(c1)CN(CC[C@H]1CC[C@H](NC(=O)/C=C/c3c[nH]c4ccccc34)CC1)CC2`, the inhibition was 7.48% and 1.99% in assay [1]; 6.9% and 1.06% in assay [2]; 5.69% and -2.35% in assay [3].

Consider `N#Cc1cccc(NC(=O)Nc2cccc(-c3cccc(-c4nc5cc(C(F)(F)F)ccc5[nH]4)c3)c2)c1`, for which the inhibition turned out to be 2.08% in assay [1], 1.85% in assay [2] and 3.18% in assay [3].

With `Cc1nc2ccc3ccc(CNc4ccc(C(=O)N[C@@H](CCC(=O)O)C(=O)N[C@@H](Cc5cccs5)C(=O)O)c(F)c4)cc3c2c(=O)[nH]1`, the inhibition in assay [1] was determined as 6.55%; in assay [2], 7.51%; in assay [3], 6.36%.

Consider `COc1cccc(C(=O)NCCc2cccc(Cl)c2)c1OCc1ccccc1`, for which the values for the inhibition in assay [1], in assay [2] and in assay [3] were 0.04%, -0.53% and -0.7%, respectively.

Turning to `COc1cc2c(cc1OC)C(C(=O)Nc1ccc(C(F)(F)F)cc1)C(c1cccs1)N(C)C2=O` (stereo not given), the values for the inhibition in assay [1], in assay [2] and in assay [3] were 2.92%, 3.56% and 1.2%, respectively.

Take `S=C(NCCCCCN1CCC(c2c[nH]c3ccccc23)CC1)Nc1cccc(I)c1`: the inhibition in assay [1] was 0.7%; in assay [2], 1.62%; in assay [3], -1.76%.

Turning to `CCOC(=O)c1cc(=O)c2ccc(OCC#N)cc2o1`, the inhibition in assay [1] worked out at 88.5%; in assay [2], 82.1%; in assay [3], 74.8%.

Consider `CCCCc1cc(NCc2ccncc2)nc(Nc2ccc(OC)cc2)n1`, for which the inhibition in assay [1] amounted to 12.9%; in assay [2], 5.76%; in assay [3], 3.3%.

On to `COc1ccc2ncc(Cl)c(N3CCC(CCNCc4ccc5c(n4)NC(=O)CS5)CC3)c2c1`, for which the figures for the inhibition in assay [1], in assay [2] and in assay [3] were 2.36%, 0.92% and 3.01%, respectively.

As for `COc1nc2c(CCN3CCC(NCc4ccc5c(c4)NC(=O)CO5)CC3)c(Cl)cnc2cc1F`, the results for the inhibition in assay [1], in assay [2] and in assay [3] were 3.07%, 0.9% and 1.45%, respectively.

With `O=C(NCC1Cc2cc(Oc3ccccc3)ccc2O1)c1ccc([N+](=O)[O-])o1` (stereo not given), the inhibition came out at 7.98% in assay [1], 10.4% in assay [2] and 3.24% in assay [3].

Take `COc1ccc(-c2ccc(CN(C)C3CCC(NC(=O)c4cc5ccccc5[nH]4)CC3)cc2)cn1` (stereo not given): the inhibition in assay [1] is -1.44%; in assay [2], -1.14%; in assay [3] it was -1.54%.
